Results published in PubChem BioAssay.
Calls of active or inactive are those of the source.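 How the source made its calls, unless noted: active means compounds that lower survival of HCT116 colon cancer cells in the luminescence readout, no numeric limit stated; inactive means the rest.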

Columns and labels:
[1] = Wnt pathway potentiators raising nuclear beta-catenin – imaging, WNT3A-conditioned medium, mouse C2C12, NPC library, primary screen (AID 1117326; in the data active means nuclear beta-catenin stimulation mostly above about 4.2%, no sharp cut-off; inactive means mostly below about 10%; further: reference of the scale not given here); conditions: stronger effect = higher value
[2] = stimulators of insulin release from INS-1E, primary screen, cell-based, 5 mM glucose, NPC library (AID 1117329;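 active means compound raises insulin release from rat beta cells at 5 mM glucose, no numeric limit stated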; further: reference of the scale not given here); conditions: rat INS-1E insulin secretion, at 10 µM, stronger effect = higher value
[3] = growth inhibition of GSK3B-pretreated HCT116 cells – cell-based, CellTiter-Glo, 0.2 to 20 µM (AID 1117336;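 active means compounds lowering colon cancer cell viability after pretreatment blocking the GSK3B kinase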); conditions: HCT116 viability after GSK3B inhibitor, at 20 µM, stronger effect = higher value
[4] = inhibition of endothelial tube formation, primary screen, imaging, VEGF stimulated, CD31 staining, tube area, NPC library (AID 1117340;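 active means compound that reduces growth-factor-driven endothelial tube area in a mixed cell culture, no cutoff stated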); conditions: VEGF-stimulated ADSC/ECFC co-culture, at 10 µM, stronger effect = higher value
[5] = GLP1 release stimulators, primary, NCI-H716, NPC library (AID 1117341;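 active means compound raises GLP1 secretion from the human gut endocrine cells, with no numeric limit stated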; further: reference of the scale not given here); conditions: NCI-H716 cells, at 10 µM, stronger effect = higher value
[6] = HCT116 colon cancer cell growth inhibition, primary screen, CellTiter-Glo luminescence, NPC library (AID 1117342); conditions: at 20 µM (top of the series)
[7] = reduced SW480 viability measured with CellTiter-Glo, NPC library, primary (AID 1117343;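 active means compounds that lower viability of the colon cancer cells in the luminescence readout, with no numeric limit stated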); conditions: CellTiter-Glo luminescence; at 20 µM (top of the series)
[8] = NPC library primary testing for decreased DLD-1 cell viability via CellTiter-Glo (AID 1117346;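 active means compounds that lower survival of DLD-1 colon cancer cells in the luminescence readout, no cutoff given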); conditions: DLD-1 viability, CellTiter-Glo luminescence; at 20 µM (top of the series)

| SMILES | nuclear beta-catenin stimulation ([1]; at 10 µM) | nuclear beta-catenin stimulation ([1]; stimulation, at 2 µM) | insulin secretion stimulation [2] | viability decrease [3] | tube area decrease [4] | GLP1 secretion stimulation [5] | inhibition of viability [6] | viability decrease (inhibition) [7] | viability decrease (inhibition) [8] |
| --- | --- | --- | --- | --- | --- | --- | --- | --- | --- |
| Nc1ccc(C(=O)Nc2ccccc2N)cc1 | 10.2% (inactive) | 1.9% | -0.6% (inactive) | 39.9% (active) | 8.5% (inactive) | 1.1% (inactive) | 72.5% (active) | 64.9% (active) | 29.3% (inactive) |
| Cc1ccc(S(=O)(=O)NC(=O)NC2CCCCC2)cc1 | 0.6% (inactive) | 0.3% | 26.7% (active) | -13% (inactive) | -13.1% (inactive) | -5.7% (inactive) | 0.6% (inactive) | 17.6% (inactive) | -1.8% (inactive) |
| CCCCCCCCCCCCCC[N+](C)(C)C | 61.2% (active) | 7.5% | -0.2% (inactive) | 101% (active) | 110% (active) | 29.7% (active) | 101% (active) | 122% (active) | 103% (active) |
| NC(=Nc1ccccc1)Nc1ccccc1 | 0.2% (inactive) | 1.4% | 13.9% (inactive) | 24.6% (inactive) | 10.1% (inactive) | 2.8% (inactive) | -1% (inactive) | 77.3% (active) | 75.2% (active) |
| C#Cc1ccc(-c2ccccc2F)cc1 | -1.3% (inactive) | -2.1% | 0.3% (inactive) | -3.5% (inactive) | 7.2% (inactive) | -0.7% (inactive) | 0.6% (inactive) | -12.8% (inactive) | 18.8% (inactive) |
| c1ccc2sc(SSc3nc4ccccc4s3)nc2c1 | 2.2% (inactive) | 0.3% | -0.6% (inactive) | -0.8% (inactive) | -4.4% (inactive) | 22.3% (active) | -5.7% (inactive) | -1% (inactive) | -20.5% (inactive) |
| COC[C@@H](c1ccc(C(F)(F)F)cc1)N1CCN(C2(C)CCN(C(=O)c3c(C)ncnc3C)CC2)C[C@H]1C | 2.4% (inactive) | 2.3% | 2.8% (inactive) | -44.2% (inactive) | 32% (inactive) | 3.1% (inactive) | 11.1% (inactive) | -3% (inactive) | 3.5% (inactive) |
| Cc1onc(-c2ccccc2)c1C(=O)Cl | 0% (inactive) | -1.4% | 2.75% (inactive) | 0.5% (inactive) | -12.1% (inactive) | 1.7% (inactive) | 1.8% (inactive) | -5.7% (inactive) | -12.5% (inactive) |
| C[C@@H]1CCN(C(=O)[C@H](CCCN=C(N)N)NS(=O)(=O)c2cccc3c2NC[C@H](C)C3)[C@@H](C(=O)O)C1 | 0.3% (inactive) | -0.5% | 1.35% (inactive) | -9.7% (inactive) | -5.4% (inactive) | 1.4% (inactive) | -3% (inactive) | -23.6% (inactive) | 0.9% (inactive) |
| C[C@H]1C[C@H](O)c2ccsc2S1(=O)=O | 0.6% (inactive) | 2.7% | -0.8% (inactive) | -1.3% (inactive) | 1.2% (inactive) | 1% (inactive) | 4.1% (active) | -6.2% (inactive) | -4% (inactive) |
| Fc1ccc(C(c2ccc(F)cc2)N2CCNCC2)cc1 | -0.2% (inactive) | 0.1% | 16.6% (inactive) | 29.7% (inactive) | 13.9% (inactive) | 7.5% (inactive) | 79.8% (active) | 72.4% (active) | 25.2% (inactive) |
| COC(=O)[C@H]1[C@H]2C[C@@H]3c4[nH]c5cc(OC)ccc5c4CCN3C[C@H]2C[C@@H](OC(=O)COc2ccc(OC)cc2)[C@@H]1OC | 3.2% (inactive) | -0.2% | -1.2% (inactive) | 10.9% (inactive) | 9.6% (inactive) | 8.5% (inactive) | 33.6% (inactive) | -12.3% (inactive) | 1.9% (inactive) |
| Cc1c(C)c2c(c(C)c1OC(=O)CCC(=O)O)CC[C@@](C)(CCC[C@H](C)CCC[C@H](C)CCCC(C)C)O2 | -0.9% (inactive) | -0.6% | 2.6% (inactive) | 36.4% (inactive) | 61.9% (active) | -3.2% (inactive) | 54.9% (active) | 75% (active) | 66% (active) |
| OC[C@H]1O[C@@H](n2cnc3c(=S)nc[nH]c32)[C@H](O)[C@@H]1O | -2.5% (inactive) | -0.2% | 0.7% (inactive) | 95.3% (active) | 95.4% (active) | -1.6% (inactive) | 84.2% (active) | 78.1% (active) | 73.5% (active) |
